Dicer inh: human Dicer pre-microRNA cleavage inhibition; 47,000 compounds, 6% hits; Q9UPY3; cat-ELCCA pre-miR-21 Dicer processing, chemiluminescence; active compounds read high; AID 1347074; z-score at 25 µM; in the data active means z-score above about 3, passing the limit was not always enough;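 further: plate controls were vehicle for no effect and no enzyme for full effect; higher signal means more uncleaved substrate so more Dicer inhibition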
Target sequence (Q9UPY3 whole entry, looked up): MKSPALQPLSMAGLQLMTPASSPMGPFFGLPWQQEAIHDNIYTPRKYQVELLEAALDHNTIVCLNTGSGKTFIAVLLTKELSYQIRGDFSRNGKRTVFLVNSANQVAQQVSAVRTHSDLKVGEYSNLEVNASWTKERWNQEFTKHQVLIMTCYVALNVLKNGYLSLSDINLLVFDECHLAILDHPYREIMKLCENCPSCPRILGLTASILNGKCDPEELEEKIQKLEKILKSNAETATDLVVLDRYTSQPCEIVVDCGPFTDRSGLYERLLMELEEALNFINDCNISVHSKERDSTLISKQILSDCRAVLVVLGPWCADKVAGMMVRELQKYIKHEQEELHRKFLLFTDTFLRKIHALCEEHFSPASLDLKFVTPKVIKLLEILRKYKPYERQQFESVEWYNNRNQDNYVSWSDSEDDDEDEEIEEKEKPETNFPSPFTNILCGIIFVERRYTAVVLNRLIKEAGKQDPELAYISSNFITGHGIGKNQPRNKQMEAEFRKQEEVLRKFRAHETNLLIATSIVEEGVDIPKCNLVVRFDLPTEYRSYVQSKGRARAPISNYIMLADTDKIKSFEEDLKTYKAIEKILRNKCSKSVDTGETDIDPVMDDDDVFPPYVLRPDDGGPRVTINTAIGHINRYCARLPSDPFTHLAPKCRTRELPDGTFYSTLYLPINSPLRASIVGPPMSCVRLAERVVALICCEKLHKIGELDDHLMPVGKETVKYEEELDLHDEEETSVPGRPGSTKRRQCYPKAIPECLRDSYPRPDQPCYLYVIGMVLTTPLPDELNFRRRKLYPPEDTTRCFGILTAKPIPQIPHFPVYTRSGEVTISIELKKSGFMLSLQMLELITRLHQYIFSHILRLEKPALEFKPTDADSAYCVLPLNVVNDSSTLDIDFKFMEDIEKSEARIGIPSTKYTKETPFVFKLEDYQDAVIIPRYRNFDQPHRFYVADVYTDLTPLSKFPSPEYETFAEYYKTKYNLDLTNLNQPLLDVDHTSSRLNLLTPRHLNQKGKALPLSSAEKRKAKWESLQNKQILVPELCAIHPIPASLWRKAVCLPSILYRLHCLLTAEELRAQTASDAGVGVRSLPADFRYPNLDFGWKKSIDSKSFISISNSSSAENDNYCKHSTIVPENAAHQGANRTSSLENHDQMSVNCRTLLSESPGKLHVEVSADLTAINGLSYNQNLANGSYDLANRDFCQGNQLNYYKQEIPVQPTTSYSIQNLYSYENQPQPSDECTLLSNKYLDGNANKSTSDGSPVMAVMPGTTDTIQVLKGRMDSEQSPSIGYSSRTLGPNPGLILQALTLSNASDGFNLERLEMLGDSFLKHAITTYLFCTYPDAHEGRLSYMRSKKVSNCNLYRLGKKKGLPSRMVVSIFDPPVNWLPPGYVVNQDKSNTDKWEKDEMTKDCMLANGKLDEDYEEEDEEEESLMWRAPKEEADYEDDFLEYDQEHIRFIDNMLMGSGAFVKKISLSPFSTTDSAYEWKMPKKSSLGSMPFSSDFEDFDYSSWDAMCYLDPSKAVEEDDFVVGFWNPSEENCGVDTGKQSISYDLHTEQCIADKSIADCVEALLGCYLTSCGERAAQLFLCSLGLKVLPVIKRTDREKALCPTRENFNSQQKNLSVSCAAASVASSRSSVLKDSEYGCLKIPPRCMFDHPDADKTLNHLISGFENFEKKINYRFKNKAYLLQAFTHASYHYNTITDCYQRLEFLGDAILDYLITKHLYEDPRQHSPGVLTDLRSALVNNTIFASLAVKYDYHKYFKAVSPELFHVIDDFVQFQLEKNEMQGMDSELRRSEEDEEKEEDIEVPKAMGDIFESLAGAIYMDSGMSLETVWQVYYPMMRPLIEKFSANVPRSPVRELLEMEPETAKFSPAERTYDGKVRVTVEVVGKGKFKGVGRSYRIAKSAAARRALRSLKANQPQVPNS
Active calls of the source: *. Many of the other results were omitted from the sample, so hits are more common in it than they were.

Cn1c(=O)c2c(nc(Oc3ccc(F)cc3Cl)n2C)n(C)c1=O was read as Dicer inh 2.88.
Screening Cn1nccc1NS(=O)(=O)c1ccc(C(C)(C)C)cc1 returned Dicer inh -0.85.
For CS(=O)(=O)c1ccc2nc(N)sc2c1 the results were Dicer inh 2.45.
c1ccc(-c2nc3c4c5c(sc4ncn3n2)CCCC5)nc1 was read as Dicer inh -0.62.
Screening CC(C)S(=O)(=O)C/C(N)=N/OC(=O)c1cc(Cl)cc(Cl)c1 returned Dicer inh 5.38*.
For CCCCN1CC(C(=O)OCC)=C(O)C1=O the results were Dicer inh -0.89.
COC(=O)c1cc(OC)cc(OC)c1C1C(C#N)=C(C)NC2=C1C(=O)CC(C)(C)C2 (stereo not drawn) was read as Dicer inh 0.81.
O=S(=O)(Nc1ccc2oc(-c3ccc(Cl)cc3)nc2c1)c1ccccc1 was read as Dicer inh 4.03*.
For CC(C)CSc1nc2ccccc2n1CC(=O)O the results were Dicer inh 3.21*.
`O=S(=O)(c1ccccc1)c1ccc(S(=O)(=O)N2CCCC2)s1` gave Dicer inh -0.58.
`CCCCCCNC(=O)NC(Cc1ccccc1)C(=O)OCC` (stereo not drawn) gave Dicer inh -0.79.
`COC(=O)Nc1ccc(S(=O)(=O)N2CCCc3ccccc32)cc1` gave Dicer inh 0.04.
Screening COc1cc(NC(=O)c2c(-c3ccccc3Cl)noc2C)cc(C(F)(F)F)c1 returned Dicer inh -0.51.
CCc1cc2c(=O)c(-c3nc4ccccc4n3C)coc2c(CN(C)C)c1O was read as Dicer inh 3.4*.
`N#Cc1c(-c2cccs2)oc(N)c1-c1ccc(Cl)cc1Cl` gave Dicer inh 2.19.
`CCSCCOC(=O)C1=C(C)NC2=C(C(=O)CCC2)C1c1ccc(Cl)cc1` (stereo not drawn) gave Dicer inh 4.18*.
N/C(=N\S(=O)(=O)c1ccc(Cl)cc1)N1CCSCC1 was read as Dicer inh 3.56*.
`O=C1CCC(=O)N1CNc1cc(C(F)(F)F)cc(C(F)(F)F)c1` gave Dicer inh 3.85*.
Screening CCOc1ccc(Nc2cc(C)nc3ccc(OC)cc23)cc1 returned Dicer inh 2.86.
`Cc1cc(=O)[nH]c(NCc2ccccc2)n1` gave Dicer inh -0.6.
CCOC(=O)c1c(C)nn(-c2ccc(C(F)(F)F)cc2)c1C was read as Dicer inh -0.88.
C=CCN1C(=O)C2(/C(=C(/O)c3ccc(C)cc3)C(=O)C(=O)N2CC2CCCO2)c2ccccc21 (stereo not drawn) was read as Dicer inh 0.43.
Screening Clc1ccc(N=C2c3ccccc3CN2c2ccc(Cl)cc2)cc1 returned Dicer inh 0.16.
`CCOC(=O)C1=C(C)NC2=C(C(=O)CC(c3ccccc3)C2)C1c1cccc2ccccc12` (stereo not drawn) gave Dicer inh 0.44.
`COc1cc2ccccc2cc1C(=O)Nc1sc2c(c1C#N)CCC2` gave Dicer inh 2.84.
Cc1oc2cc(O)ccc2c(=O)c1Oc1ccc(Cl)cc1 was read as Dicer inh 0.45.
For N#C/C(=C1C=C/C(=N\O)C(Br)=C/1)c1ccccc1 the results were Dicer inh -0.66.
For Cc1nn(-c2ccc([N+](=O)[O-])cc2)c(N)c1C(N)=S the results were Dicer inh -1.47.
COc1ccc(C23CC4CC(CC(O)(C4)C2)C3)cc1 was read as Dicer inh 1.28.
Screening CCCOc1ccc(N2C(=O)CC(SCC(N)C(=O)OCC)C2=O)cc1 (stereo not drawn) returned Dicer inh -0.88.
Screening O=C(Cn1c(=O)oc2ccccc21)Nc1nnc(SCc2ccccc2)s1 returned Dicer inh 3.04*.
O=C(CSC1=NCCS1)Nc1nc2ccccc2s1 was read as Dicer inh -0.6.
`CCOC(=O)c1c(NC(=O)CCC(=O)O)sc(C)c1C` gave Dicer inh 2.07.
For CC1=C(C(=O)OC2CCCCC2)C(c2ccccc2Br)CC(=O)N1 (stereo not drawn) the results were Dicer inh 0.28.
`CN(C)/C=N/S(=O)(=O)c1ccc(-n2nc(C(F)(F)F)cc2-c2cccs2)cc1` gave Dicer inh -3.14.
`CC(C)=CC(=O)NCCSCc1ccc(Cl)cc1` gave Dicer inh -1.9.
COc1ccc(C2CC(=O)C3=C(C2)Nc2ccccc2NC3c2ccc(Cl)cc2)cc1 (stereo not drawn) was read as Dicer inh 1.96.
Screening CC(C)(C)Nc1c([N+](=O)[O-])c(=O)sc2ccccc12 returned Dicer inh -0.95.
COc1ccc(S(=O)(=O)N2CCN(Cc3ccsc3)CC2)cc1 was read as Dicer inh -0.06.
`N=C(N)SCc1ccc(F)cc1` gave Dicer inh 0.2.
`CCCc1cc2c(=O)c(-c3ccc(C(=O)OCC)o3)coc2cc1O` gave Dicer inh 0.09.
Cc1cnc(NS(=O)(=O)c2ccccc2)c(Br)c1 was read as Dicer inh -0.02.
`N#CCSc1ccc(OC(F)(F)F)cc1` gave Dicer inh 6.3.
`CC(C)c1ccc(S(=O)(=O)N(C(=O)c2ccncc2)c2ccc3oc(=O)sc3c2)cc1` gave Dicer inh 0.05.
For C=CCN1C(=O)/C(=C\c2ccc(OCc3ccccc3)cc2)N=C1c1ccccc1 the results were Dicer inh 0.88.
Cc1nc(-c2ccc(Cl)cc2)cs1 was read as Dicer inh 2.62.
For CC(C)(C)c1cc(C(=O)/C(C#N)=C/Nc2ccccc2)no1 the results were Dicer inh 1.52.
For CCOC(=O)C1=NN(c2ccc(C)cc2)/C(=C/C2=NCCc3cc(OC)c(OC)cc32)S1 the results were Dicer inh 4.4*.
`COC(=O)C1=C(C)NC2=C(C(=O)CC(C)(C)C2)C1c1cccc(F)c1` (stereo not drawn) gave Dicer inh -0.96.
For C(#Cc1ccccc1)CNCCc1c[nH]c2ccccc12 the results were Dicer inh 4.09*.
Screening O=C(O)c1cccc2c1-c1ccccc1C2 returned Dicer inh -0.19.
`COc1ccc(C2=NN3C(C2)c2cc(OC)ccc2OC3c2cccnc2)cc1` (stereo not drawn) gave Dicer inh 4.84*.
`O=C(c1ccccc1)c1cc2cc(Cl)cc(Cl)c2o1` gave Dicer inh -0.26.
For COc1ccc(OC)c(C2C3=C(CC(C)(C)CC3=O)Nc3nc(SC)[nH]c(=O)c32)c1 (stereo not drawn) the results were Dicer inh 0.3.

Screening data as filed in PubChem.
